Assay results: the supplement of paper PMC11732987, “Enantioselective OTUD7B fragment discovery through chemoproteomics screening and high-throughput optimisation” (Communications Chemistry, 2025)

Legend:
Test in all cases: log2 ratio of Biotin-Ahx-Ub-VS probe labelling (fragment/DMSO); higher = less target engagement (more negative = stronger competition), active = hit call of the paper (q ≤ 0.05, log2 ratio ≤ -1)
Details in all cases: compound concentration: 200 uM; treatment time: 3 h
USP19 = molecular target: T1, USP19 (UniProt O94966)
T1 sequence (whole entry): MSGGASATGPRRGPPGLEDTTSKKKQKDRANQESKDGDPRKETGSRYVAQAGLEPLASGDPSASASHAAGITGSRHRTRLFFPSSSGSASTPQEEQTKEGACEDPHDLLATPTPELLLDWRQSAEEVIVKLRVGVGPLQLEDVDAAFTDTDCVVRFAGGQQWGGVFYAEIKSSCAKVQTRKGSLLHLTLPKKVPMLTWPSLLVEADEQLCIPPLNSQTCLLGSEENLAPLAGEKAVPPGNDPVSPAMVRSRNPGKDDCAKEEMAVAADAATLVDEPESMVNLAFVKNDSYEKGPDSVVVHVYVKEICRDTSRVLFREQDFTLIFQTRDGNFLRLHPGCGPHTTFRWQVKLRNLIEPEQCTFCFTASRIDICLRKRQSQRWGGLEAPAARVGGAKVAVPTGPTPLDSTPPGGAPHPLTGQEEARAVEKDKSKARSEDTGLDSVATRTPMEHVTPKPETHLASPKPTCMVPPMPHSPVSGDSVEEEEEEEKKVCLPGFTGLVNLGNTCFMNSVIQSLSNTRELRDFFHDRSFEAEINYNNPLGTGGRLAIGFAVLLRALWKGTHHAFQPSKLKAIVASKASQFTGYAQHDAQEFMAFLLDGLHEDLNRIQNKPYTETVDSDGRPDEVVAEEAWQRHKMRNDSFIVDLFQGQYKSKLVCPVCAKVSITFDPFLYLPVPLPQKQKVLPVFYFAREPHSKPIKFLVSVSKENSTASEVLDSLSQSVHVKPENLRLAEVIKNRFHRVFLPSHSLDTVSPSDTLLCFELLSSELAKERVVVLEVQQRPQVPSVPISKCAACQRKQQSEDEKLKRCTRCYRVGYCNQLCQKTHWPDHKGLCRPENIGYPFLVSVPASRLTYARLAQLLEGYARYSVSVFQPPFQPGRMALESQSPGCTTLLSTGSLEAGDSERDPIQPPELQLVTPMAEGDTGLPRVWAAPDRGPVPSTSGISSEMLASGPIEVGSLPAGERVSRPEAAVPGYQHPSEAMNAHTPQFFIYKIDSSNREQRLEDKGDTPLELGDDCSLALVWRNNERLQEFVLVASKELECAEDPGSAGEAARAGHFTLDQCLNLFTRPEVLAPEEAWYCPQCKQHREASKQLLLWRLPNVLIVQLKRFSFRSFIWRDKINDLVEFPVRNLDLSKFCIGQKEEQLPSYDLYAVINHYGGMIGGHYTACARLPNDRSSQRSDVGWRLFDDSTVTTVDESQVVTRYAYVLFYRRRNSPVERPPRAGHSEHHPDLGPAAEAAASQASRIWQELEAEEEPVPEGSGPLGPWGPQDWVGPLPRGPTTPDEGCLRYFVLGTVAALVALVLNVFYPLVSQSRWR
How it was run: (§1)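 Fragment (200 µM) or vehicle was incubated for 3 h with triplicate HEK293T lysate samples of 495 µg, which were then treated with Biotin-Ahx-Ub-VS at 0.5 µM final for 1 h. Labelled DUBs were enriched on NeutrAvidin, digested with LysC and trypsin, and analysed by diaPASEF LC-MS/MS. Values are average log2 fragment/vehicle ratios from an unpaired t-test on global-median-normalised Spectronaut label-free quantities, using proteins with ≥2 unique peptides.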

USP22 = molecular target: T2, USP22 (UniProt Q9UPT9)
T2 sequence (whole entry): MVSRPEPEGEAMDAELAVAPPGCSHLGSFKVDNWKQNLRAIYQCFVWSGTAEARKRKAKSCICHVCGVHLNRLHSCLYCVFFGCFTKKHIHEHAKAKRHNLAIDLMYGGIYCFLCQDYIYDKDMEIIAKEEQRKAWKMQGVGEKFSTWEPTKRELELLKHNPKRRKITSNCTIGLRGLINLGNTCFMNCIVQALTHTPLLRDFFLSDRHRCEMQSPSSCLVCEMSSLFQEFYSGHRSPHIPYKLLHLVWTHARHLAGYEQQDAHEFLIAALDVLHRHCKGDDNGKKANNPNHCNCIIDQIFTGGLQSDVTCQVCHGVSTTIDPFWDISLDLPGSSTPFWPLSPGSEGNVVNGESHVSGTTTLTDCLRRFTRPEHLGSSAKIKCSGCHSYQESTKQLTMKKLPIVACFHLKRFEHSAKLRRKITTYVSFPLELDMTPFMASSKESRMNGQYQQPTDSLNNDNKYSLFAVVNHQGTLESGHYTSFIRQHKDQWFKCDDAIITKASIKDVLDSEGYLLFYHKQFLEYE
How it was run: as §1

USP24 = USP24 (UniProt Q9UPU5)
Sequence of USP24 (Q9UPU5 whole entry): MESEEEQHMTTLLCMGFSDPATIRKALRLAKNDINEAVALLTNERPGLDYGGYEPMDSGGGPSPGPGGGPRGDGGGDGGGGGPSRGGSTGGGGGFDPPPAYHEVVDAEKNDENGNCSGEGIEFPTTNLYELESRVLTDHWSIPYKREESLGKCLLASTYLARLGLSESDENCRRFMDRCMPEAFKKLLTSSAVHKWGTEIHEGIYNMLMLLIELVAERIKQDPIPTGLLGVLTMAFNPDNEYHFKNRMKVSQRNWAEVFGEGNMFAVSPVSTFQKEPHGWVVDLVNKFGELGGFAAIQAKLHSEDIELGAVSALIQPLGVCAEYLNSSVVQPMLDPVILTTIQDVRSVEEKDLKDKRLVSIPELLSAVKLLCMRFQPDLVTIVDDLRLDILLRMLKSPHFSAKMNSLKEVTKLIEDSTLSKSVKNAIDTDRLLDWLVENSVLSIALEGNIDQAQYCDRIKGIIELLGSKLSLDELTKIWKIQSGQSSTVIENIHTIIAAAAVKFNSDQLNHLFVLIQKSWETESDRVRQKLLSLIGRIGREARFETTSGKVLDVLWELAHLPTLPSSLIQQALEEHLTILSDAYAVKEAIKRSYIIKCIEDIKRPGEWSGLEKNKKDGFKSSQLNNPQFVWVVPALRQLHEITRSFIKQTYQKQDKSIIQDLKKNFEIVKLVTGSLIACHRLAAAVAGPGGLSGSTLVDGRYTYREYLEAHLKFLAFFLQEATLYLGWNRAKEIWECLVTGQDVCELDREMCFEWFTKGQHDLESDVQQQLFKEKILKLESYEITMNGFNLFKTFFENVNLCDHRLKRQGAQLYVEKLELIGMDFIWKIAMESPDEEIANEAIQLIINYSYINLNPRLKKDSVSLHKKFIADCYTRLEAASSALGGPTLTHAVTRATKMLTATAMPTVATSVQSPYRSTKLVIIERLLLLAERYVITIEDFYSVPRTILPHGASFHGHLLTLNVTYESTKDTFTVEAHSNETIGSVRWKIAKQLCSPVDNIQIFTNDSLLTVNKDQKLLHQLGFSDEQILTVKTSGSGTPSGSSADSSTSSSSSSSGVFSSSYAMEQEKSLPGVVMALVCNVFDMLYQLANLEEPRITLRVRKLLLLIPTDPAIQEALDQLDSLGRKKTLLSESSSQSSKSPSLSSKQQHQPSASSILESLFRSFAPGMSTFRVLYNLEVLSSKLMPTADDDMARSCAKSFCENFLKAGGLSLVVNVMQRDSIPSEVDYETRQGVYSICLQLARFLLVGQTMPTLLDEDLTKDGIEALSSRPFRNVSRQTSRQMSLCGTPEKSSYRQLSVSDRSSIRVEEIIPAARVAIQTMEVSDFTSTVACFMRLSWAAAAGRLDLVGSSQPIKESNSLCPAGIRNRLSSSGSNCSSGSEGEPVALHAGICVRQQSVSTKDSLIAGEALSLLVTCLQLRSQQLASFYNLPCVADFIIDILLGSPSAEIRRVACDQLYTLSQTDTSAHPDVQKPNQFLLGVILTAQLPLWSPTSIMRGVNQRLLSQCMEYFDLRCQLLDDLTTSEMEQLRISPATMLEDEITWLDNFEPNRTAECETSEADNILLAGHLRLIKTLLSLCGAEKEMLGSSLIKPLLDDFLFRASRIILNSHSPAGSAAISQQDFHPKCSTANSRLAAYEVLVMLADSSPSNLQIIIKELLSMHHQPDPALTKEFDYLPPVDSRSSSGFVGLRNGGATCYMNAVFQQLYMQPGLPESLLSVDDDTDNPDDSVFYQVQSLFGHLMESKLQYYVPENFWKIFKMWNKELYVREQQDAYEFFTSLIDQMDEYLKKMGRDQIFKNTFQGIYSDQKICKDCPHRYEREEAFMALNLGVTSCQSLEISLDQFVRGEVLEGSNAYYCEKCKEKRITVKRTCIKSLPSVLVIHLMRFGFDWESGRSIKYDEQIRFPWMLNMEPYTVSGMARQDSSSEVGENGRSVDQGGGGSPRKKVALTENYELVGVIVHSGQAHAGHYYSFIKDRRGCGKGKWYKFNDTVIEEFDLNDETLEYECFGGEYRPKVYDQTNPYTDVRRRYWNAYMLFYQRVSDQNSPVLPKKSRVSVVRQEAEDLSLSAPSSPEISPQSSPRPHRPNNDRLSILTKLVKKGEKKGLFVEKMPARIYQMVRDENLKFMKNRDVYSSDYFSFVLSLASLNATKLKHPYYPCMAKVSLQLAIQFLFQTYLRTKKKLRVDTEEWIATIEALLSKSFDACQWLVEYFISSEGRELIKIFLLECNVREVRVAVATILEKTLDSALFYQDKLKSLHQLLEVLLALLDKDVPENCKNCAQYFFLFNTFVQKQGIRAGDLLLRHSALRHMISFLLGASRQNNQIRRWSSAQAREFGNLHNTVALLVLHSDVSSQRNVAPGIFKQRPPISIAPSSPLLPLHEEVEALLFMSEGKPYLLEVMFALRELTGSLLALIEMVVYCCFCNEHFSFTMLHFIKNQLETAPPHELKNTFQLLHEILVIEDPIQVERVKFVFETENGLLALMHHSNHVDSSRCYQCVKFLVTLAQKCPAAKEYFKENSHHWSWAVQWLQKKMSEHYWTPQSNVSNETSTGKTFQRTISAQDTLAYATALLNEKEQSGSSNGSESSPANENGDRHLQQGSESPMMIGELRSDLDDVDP
How it was run: as §1

USP25 = molecular target: T3, USP25 (UniProt Q9UHP3)
T3 sequence (whole entry): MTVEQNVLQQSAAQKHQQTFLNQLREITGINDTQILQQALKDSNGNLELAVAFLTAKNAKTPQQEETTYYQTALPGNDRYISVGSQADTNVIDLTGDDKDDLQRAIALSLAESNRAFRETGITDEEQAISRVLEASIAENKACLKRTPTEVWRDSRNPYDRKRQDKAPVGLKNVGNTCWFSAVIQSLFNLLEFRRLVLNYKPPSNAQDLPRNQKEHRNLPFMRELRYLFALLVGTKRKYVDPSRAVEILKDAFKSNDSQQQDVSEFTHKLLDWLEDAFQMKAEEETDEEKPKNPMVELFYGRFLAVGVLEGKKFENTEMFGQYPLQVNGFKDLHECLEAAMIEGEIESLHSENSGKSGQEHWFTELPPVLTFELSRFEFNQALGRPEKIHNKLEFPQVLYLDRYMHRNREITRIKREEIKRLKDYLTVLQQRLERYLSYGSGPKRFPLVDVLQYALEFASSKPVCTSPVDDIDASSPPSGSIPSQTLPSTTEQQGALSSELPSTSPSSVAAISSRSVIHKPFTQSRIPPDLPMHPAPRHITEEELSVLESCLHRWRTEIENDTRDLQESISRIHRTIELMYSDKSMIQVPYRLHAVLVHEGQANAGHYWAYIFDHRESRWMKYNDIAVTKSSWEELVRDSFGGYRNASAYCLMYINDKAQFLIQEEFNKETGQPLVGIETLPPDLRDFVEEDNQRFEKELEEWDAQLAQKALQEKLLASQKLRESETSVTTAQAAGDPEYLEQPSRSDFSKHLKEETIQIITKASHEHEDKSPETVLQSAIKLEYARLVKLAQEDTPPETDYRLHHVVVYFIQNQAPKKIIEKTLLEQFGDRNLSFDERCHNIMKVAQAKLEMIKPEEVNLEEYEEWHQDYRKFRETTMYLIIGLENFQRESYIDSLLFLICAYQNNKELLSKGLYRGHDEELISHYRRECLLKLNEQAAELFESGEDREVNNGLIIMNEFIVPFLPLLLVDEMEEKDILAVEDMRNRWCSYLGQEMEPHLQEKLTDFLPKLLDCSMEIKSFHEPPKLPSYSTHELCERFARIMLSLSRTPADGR
How it was run: as §1

USP28 = molecular target: T4, USP28 (UniProt Q96RU2)
T4 sequence (whole entry): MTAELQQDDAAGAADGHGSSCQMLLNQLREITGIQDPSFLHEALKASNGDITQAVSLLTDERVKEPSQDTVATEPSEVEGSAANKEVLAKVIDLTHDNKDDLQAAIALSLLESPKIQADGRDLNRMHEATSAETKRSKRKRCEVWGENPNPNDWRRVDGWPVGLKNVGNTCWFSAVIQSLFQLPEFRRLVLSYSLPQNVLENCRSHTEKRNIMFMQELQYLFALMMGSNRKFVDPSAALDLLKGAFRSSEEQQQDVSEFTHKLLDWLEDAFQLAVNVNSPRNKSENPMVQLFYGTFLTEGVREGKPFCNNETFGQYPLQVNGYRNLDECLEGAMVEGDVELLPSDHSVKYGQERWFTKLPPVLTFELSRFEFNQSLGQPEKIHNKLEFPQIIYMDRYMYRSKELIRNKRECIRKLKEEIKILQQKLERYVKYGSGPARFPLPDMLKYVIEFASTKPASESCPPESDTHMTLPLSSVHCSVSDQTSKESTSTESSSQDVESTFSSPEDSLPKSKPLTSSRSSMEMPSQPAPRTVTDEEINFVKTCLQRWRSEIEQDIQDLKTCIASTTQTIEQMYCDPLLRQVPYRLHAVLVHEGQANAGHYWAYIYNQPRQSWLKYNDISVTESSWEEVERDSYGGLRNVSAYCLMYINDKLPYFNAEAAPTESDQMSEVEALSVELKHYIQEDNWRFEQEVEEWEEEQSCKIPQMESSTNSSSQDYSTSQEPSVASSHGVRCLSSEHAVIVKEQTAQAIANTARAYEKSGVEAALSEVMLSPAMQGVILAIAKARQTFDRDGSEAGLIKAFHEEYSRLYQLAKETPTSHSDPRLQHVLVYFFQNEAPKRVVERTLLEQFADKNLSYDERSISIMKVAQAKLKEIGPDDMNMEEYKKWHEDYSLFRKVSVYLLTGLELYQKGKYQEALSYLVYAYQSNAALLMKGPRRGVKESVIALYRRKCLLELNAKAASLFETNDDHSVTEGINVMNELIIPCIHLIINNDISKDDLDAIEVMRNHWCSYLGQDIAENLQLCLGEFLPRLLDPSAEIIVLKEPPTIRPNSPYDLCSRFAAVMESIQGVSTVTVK
How it was run: as §1

Measured: log2 ratio of Biotin-Ahx-Ub-VS probe labelling

O=C(CCl)N1CCC(c2ccn[nH]2)C1 (stereo not given)
inactive: USP19 -0.276 | USP22 -0.234 | USP24 -0.326 | USP25 -0.433 | USP28 -0.425
